The values that follow come from PMC10726135, “HNF4α isoforms regulate the circadian balance between carbohydrate and lipid metabolism in the liver”.

In all, about 18,000 sequences were measured (“log2 normalized intensity”: median about 0.36, highest 2% from about 7.3 on). The sample holds the highest values, similar sequences and a random draw of the others, so the mix is not that of the screen.

The experiment has as its target T1, HNF4alpha8 (COS-7 nuclear extract) (Homo sapiens, UniProt P41235-5 1-452).
T1 sequence: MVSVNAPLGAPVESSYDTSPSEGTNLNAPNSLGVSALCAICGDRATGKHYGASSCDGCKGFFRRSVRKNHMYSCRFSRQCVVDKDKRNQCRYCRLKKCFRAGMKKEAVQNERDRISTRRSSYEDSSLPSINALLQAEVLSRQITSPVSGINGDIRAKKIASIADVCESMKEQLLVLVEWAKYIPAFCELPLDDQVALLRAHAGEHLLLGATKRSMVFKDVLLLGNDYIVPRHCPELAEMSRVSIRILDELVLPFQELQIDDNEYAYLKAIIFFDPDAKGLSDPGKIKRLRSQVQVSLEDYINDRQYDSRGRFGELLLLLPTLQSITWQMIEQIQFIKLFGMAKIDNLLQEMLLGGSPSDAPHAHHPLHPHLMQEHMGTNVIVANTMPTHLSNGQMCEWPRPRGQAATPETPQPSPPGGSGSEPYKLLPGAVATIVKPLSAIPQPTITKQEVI
The experiment can be described thus: protein-binding microarray; COS-7 nuclear extract on double-stranded Agilent 4x180k PBM; binding buffer, salt, pH and temperature not given in the material; high values mean tight binding. To be noted: chain copies: 2; label: 3' end of strand 1 on the slide; dsDNA, one strand shown. In outline:
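Nuclear extracts came from COS-7 cells transiently transfected by CaPO4 with a human HNF4α isoform expression vector. They were applied to a custom Agilent SurePrint G3 4x180k array of ~60-nt oligonucleotides, made double-stranded, with ~44,000 test sequences spotted in quadruplicate. Bound HNF4α was imaged at 2-µm resolution on an Agilent G2565CA scanner. Binding signal was taken as background-corrected, normalized gProcessedSignal from Agilent software.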
“TGCGTGTTATCTATGGAACATGGACTTTGAGCCTAGGGAGATTAGAGTATCGGTCGA”: the binding signal worked out at 9.28 log2 normalized intensity.

With “GACATAACACAGGTGACCTTTGCTCCGGTTGCCTAGGGAGATTAGAGTATCGGTCGA”, the binding signal was 7.92 log2 normalized intensity.

With “TGACAAGCAAACACAAACTATGACCTTTGAGCCTAGGGAGATTAGAGTATCGGTCGA”, the binding signal amounted to 9.22 log2 normalized intensity.

For the sequence “GCATGGCTCAGTCCAAGTCCAAAGGTCTGAGCCTAGGGAGATTAGAGTATCGGTCGA”, the binding signal was found to be 6.28 log2 normalized intensity.

Turning to “GGTTCCAGCATGGACTTCACAGCCTGTTAGGCCTAGGGAGATTAGAGTATCGGTCGA”, the binding signal was 0.147 log2 normalized intensity.

As for “TCACTGACCTCTGCCCTACTGTATATCCTGGCCTAGGGAGATTAGAGTATCGGTCGA”, the binding signal amounted to 2.89 log2 normalized intensity.

Take “ATTACCAATGAGAAACCTCAAAGGTTAGGGGCCTAGGGAGATTAGAGTATCGGTCGA”: the binding signal is 0.852 log2 normalized intensity.

As to “ATGTGCCCTTTGTACCTGGGGCAAACATCAGCCTAGGGAGATTAGAGTATCGGTCGA”, the binding signal amounted to 5.3 log2 normalized intensity.

Take “TGCCTTTGATCAGGGACCTTTGTTCCTTTAGCCTAGGGAGATTAGAGTATCGGTCGA”: the binding signal was found to be 5 log2 normalized intensity.

Consider “AATGACCTTTGTCCAGCTGTGCCGAGCCTGGCCTAGGGAGATTAGAGTATCGGTCGA”, for which the binding signal was found to be 4.91 log2 normalized intensity.

With “TCTCTGGGTCAAAGGTCATCGCACCGGCAGGCCTAGGGAGATTAGAGTATCGGTCGA”, the binding signal turned out to be 7.54 log2 normalized intensity.

Turning to “GAGTTGGAGAAGAGCAAAGATCATCTGGTGGCCTAGGGAGATTAGAGTATCGGTCGA”, the binding signal was 1.45 log2 normalized intensity.

For “CTGGGCCCTGCCTGACCTGCCCTTTGTCCCGCCTAGGGAGATTAGAGTATCGGTCGA”, the binding signal was 6.91 log2 normalized intensity.

For the sequence “TTCTCTGTGACCTTTGGAAGGTGGGGGAGGGCCTAGGGAGATTAGAGTATCGGTCGA”, the binding signal stood at 4.92 log2 normalized intensity.

Take “CCCCTTCTTAACATCAGAAGTTGGACTTTGGCCTAGGGAGATTAGAGTATCGGTCGA”: the binding signal worked out at 8.31 log2 normalized intensity.

Consider “TTCTTCTGGTTCTGCAAGGCAACTGACCTTGCCTAGGGAGATTAGAGTATCGGTCGA”, for which the binding signal is 4.13 log2 normalized intensity.

For the sequence “TTGAGCTGGATGACCTTTGTCCTGGCACAAGCCTAGGGAGATTAGAGTATCGGTCGA”, the binding signal amounted to 8 log2 normalized intensity.

For the sequence “TGAATGATCAAAGGTTGGTTTTTGGAGACAGCCTAGGGAGATTAGAGTATCGGTCGA”, the binding signal worked out at 3.36 log2 normalized intensity.

“AACATCATAGAGTGTACTTATGCAGACCTGGCCTAGGGAGATTAGAGTATCGGTCGA”: the binding signal is 0.968 log2 normalized intensity.

Turning to “ATCACTGAAGCGACCCCTCGAGGCAACCTTGCCTAGGGAGATTAGAGTATCGGTCGA”, the binding signal turned out to be 1.75 log2 normalized intensity.

“TGCTAGAGTACTTGGACTTTAACCTTTAGAGCCTAGGGAGATTAGAGTATCGGTCGA”: the binding signal was determined as 9.71 log2 normalized intensity.

With “ACCCTCTCTGGATGCAGGTCGCCGGGAAAAGCCTAGGGAGATTAGAGTATCGGTCGA”, the binding signal is 0.74 log2 normalized intensity.

For the sequence “TGGGCCAAAGGTCATACCTGTCTAGGTGGAGCCTAGGGAGATTAGAGTATCGGTCGA”, the binding signal stood at 4.74 log2 normalized intensity.

As for “TACCTGTGCAGATATTTAACCTTTGATCTGGCCTAGGGAGATTAGAGTATCGGTCGA”, the binding signal is 8.15 log2 normalized intensity.

For the sequence “GGATAATGTGCCCTTTGTACCTGGGGCAAAGCCTAGGGAGATTAGAGTATCGGTCGA”, the binding signal stood at 5.83 log2 normalized intensity.

For the sequence “TGGACTGTTCAAGACCAAAGGTCATGGCAAGCCTAGGGAGATTAGAGTATCGGTCGA”, the binding signal worked out at 5.58 log2 normalized intensity.

On to “CTGAGACAACACTCAGGATACCTAAGCCCCGCCTAGGGAGATTAGAGTATCGGTCGA”, for which the binding signal came out at 1.33 log2 normalized intensity.

Take “TTATCATTACTTCTCAACTGATATGGCTCTGCCTAGGGAGATTAGAGTATCGGTCGA”: the binding signal came out at 0.393 log2 normalized intensity.

For “AATCAACCTTTGATCGTTTGCATGCAGGGCGCCTAGGGAGATTAGAGTATCGGTCGA”, the binding signal amounted to 3.98 log2 normalized intensity.

“CTGAAGAATTTGGACTTTGCACTAAAAGCCGCCTAGGGAGATTAGAGTATCGGTCGA”: the binding signal was 7.57 log2 normalized intensity.

Consider “TTTACTTATCATAAGTCAGCCTGGCTGAAGGCCTAGGGAGATTAGAGTATCGGTCGA”, for which the binding signal was 1.53 log2 normalized intensity.

On to “GAATCTACAGAATTCTCATGGAGGACTTTGGCCTAGGGAGATTAGAGTATCGGTCGA”, for which the binding signal turned out to be 3.31 log2 normalized intensity.

For “CTATTCTCTAAACTCTGGGCTCTATTTGGAGCCTAGGGAGATTAGAGTATCGGTCGA”, the binding signal came to 0.51 log2 normalized intensity.

As for “AGTGTGGGGTGACTGACTTAACCCTTGCCTGCCTAGGGAGATTAGAGTATCGGTCGA”, the binding signal was determined as 2.27 log2 normalized intensity.

As for “CAACCCATCCAACTCCTTGAGAAGTACAACGCCTAGGGAGATTAGAGTATCGGTCGA”, the binding signal came to -0.809 log2 normalized intensity.

On to “TCTAAGACATAACACAGGTGACCTTTGCTCGCCTAGGGAGATTAGAGTATCGGTCGA”, for which the binding signal was 8.96 log2 normalized intensity.

Turning to “TTTGGACTTTGGACTTGGGACTTTCGAGTTGCCTAGGGAGATTAGAGTATCGGTCGA”, the binding signal was determined as 8.22 log2 normalized intensity.

In the case of “GAATGCAACCACACCAACATGGACTTTGTCGCCTAGGGAGATTAGAGTATCGGTCGA”, the binding signal was found to be 6.59 log2 normalized intensity.

Consider “TAGACTTTGGACCTGGCCTGCGGGGTCAGGGCCTAGGGAGATTAGAGTATCGGTCGA”, for which the binding signal came to 6.35 log2 normalized intensity.

Take “GTTAAGTGAGTGGACTTTGGTCCTGGTCAGGCCTAGGGAGATTAGAGTATCGGTCGA”: the binding signal stood at 7.53 log2 normalized intensity.

As for “GGTTGGCACGCTTAGGGAACAAAGGTCAGTGCCTAGGGAGATTAGAGTATCGGTCGA”, the binding signal came out at 7.22 log2 normalized intensity.

Regarding “AGGGCAAAGGTCACCAGCTAAGCTGTTACTGCCTAGGGAGATTAGAGTATCGGTCGA”, the binding signal stood at 5.83 log2 normalized intensity.

As for “CTGTACCCTATGCACCCCACAGTGCTGTTTGCCTAGGGAGATTAGAGTATCGGTCGA”, the binding signal was determined as 1.71 log2 normalized intensity.

Turning to “GGAGGGAACAGCAAGACTTTGGCCCTGCAGGCCTAGGGAGATTAGAGTATCGGTCGA”, the binding signal is 0.278 log2 normalized intensity.

Consider “TCTAACATTTTTGACCTTCAGCATCTTCAAGCCTAGGGAGATTAGAGTATCGGTCGA”, for which the binding signal was 3.81 log2 normalized intensity.

Turning to “TTCCCTGAGTTTCCATTAACTGAACCTAGAGCCTAGGGAGATTAGAGTATCGGTCGA”, the binding signal is 1.69 log2 normalized intensity.
